Consider 26 compounds from PubChem BioAssay AID686952 (The Scripps Research Institute Molecular Screening Center, 2013).

SMILES strings stand for the structures. In all, about 3,200 compounds went through this assay and about 2,600 (81%) were called active. So high a share suggests a set chosen from earlier hits. These entries were drawn from the full list. Unmarked numbers belong to inactive results.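 The calls were made as follows: active = activation above the all-compound mean plus 3 SD, ignoring values outside control-based bounds (cut at about 4.8% in these data); inactive = the rest.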

The assay can be described thus: apparent activators from fluorescence artefacts, no enzyme – biochemical, fluorescence intensity, high throughput, artefact control for kallikrein-7 zymogen activator project (AID 686952).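 Also: value is the 4 h activation minus the activation read at time zero.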 The conditions noted are these: EDANS-DABCYL substrate fluorescence interference, 4 h, at 7 µM, stronger effect = higher value, solvent 0%, active enzyme control 100%.
In the case of `COc1cccc2sc3cc(NCC[C@@H]4CCCN4C)ccc3c(=O)c12`, the activation is 38.3% (active). To `CN(C)CCCn1c(N)c(C#N)c2nc(C#N)c(C#N)nc21` belongs 46.2% (active); to `CCCc1cc(=O)oc2c(C)c(O)c(CN3CCCCC3)cc12`, 68.1% (active); to `CCC1=C(C(=O)OC)C(c2cc(OC)ccc2OC)C(C#N)=C(N)O1` (stereo unspecified), 32.6% (active).

Turning to `CCN(CC)CCCNC(=O)c1cc2c(=O)[nH]c3ccc(C)cc3c2s1`, the activation is 12.5% (active). In the case of `Cc1ccc(C2Nc3ccccc3C(=O)N2CCN2CCNC2=O)cc1` (stereo unspecified), the activation was 19.4% (active). As to `Cc1nn(-c2ccccc2)c(C)c1NC(=O)COC(=O)c1cc(Cl)ccc1O`, the activation is 23.3% (active). To `C=CCn1c(N)c(S(=O)(=O)c2cccs2)c2nc3ccccc3nc21` belongs -4.5%. As for `COc1cc2c(cc1OC)CC1(CCCCC1)N=C2`, the figure is 44.6% (active); as for `CC(=O)Nc1nc(C)c(-c2csc(Nc3ccc(S(N)(=O)=O)cc3)n2)s1`, 46.5% (active); as for `CC(C)(C)OC(=O)c1c(N)n(CCCN2CCCC2=O)c2nc3ccccc3nc12`, 80.7% (active). Turning to `O=C(O)c1ccc2c3c(cccc13)C(=O)N(OS(=O)(=O)c1ccccc1)C2=O`, the activation was 103% (active). Regarding `COc1cc2c(cc1OC)C(C(C)C)=NC(C)(C)C2`, the activation was 72.2% (active). Consider `Cc1cccc(C)c1NC(=O)C(c1ccccc1)N1CC(=O)Nc2ccccc21` (stereo unspecified), for which the activation was 24.8% (active). To `COCCCn1c(-c2cccs2)nc2nc3ccccc3nc21` belongs 24.8% (active); to `C[C@@H]1C(c2ccc(F)cc2)=NN(c2ccc(Br)cc2)[C@H]1C(=O)N1CCOC1=O`, 26.5% (active); to `COC(=O)Cc1cc(=O)oc2c(C)c(O)ccc12`, 76.7% (active). On to `COc1ccc(-c2cc(C(=O)n3cnc4ccccc43)c3ccccc3n2)cc1`, for which the activation was 53.3% (active).

As for `CCOc1c2ccc(C(=O)NCc3ccc4c(c3)OCO4)cc2nn1C`, the activation was 4.67% (active). To `Cc1ccc2nc3c(cc(C(=O)NCCc4ccccc4)c(=N)n3CC3CCCO3)c(=O)n2c1` (stereo unspecified) belongs -37.3%; to `CCOc1ccc(-n2c(SCC(=O)Nc3cc(C)c(NC(=O)c4ccccc4)cc3OC)nnc2-c2cccs2)cc1`, 19.4% (active). In the case of `COC(=O)c1cnn2c(C(F)(F)F)cc(-c3ccco3)nc12`, the activation was 35.9% (active). For the compound `Cc1cc(C)c2c(n1)nn1c(-n3ccnc3)cc(C)nc21`, the activation is 44.4% (active). As for `CCCCCC(=O)Nc1ccc(-c2cn3cccnc3n2)cc1`, the figure is 28.5% (active).

Regarding `CC1(C)CN(c2ccc(-c3ccnc4ncnn34)cc2)C1=O`, the activation was 68.4% (active). As for `CCCN(CC(=O)NC(=O)NC1CCCCC1)CC(=O)Nc1cc(Cl)ccc1Cl`, the figure is 4.93% (active).
